Reference: the supplement of paper PMC11219838

These compounds were tested on Caenorhabditis elegans L1 (N2) (assay: survival and reproduction score of C. elegans L1 (0: 0-10 living worms, 1: 11-20, 2: 21-50, 3: >50, 4: overgrown) (score 0-4); higher = more worms, less nematicidal, active = 1 or less; extreme values may be limits of the assay). Details: 60 µM; 6 days; temperature: 20 °C.
In short: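 In liquid NGM with E. coli HB101, approximately 20 synchronized C. elegans N2 L1s per 96-well well were exposed to compound at 60 µM final (0.6% v/v DMSO) for 6 days at 20 °C with shaking at 200 rpm in sealed plates. Survival and reproduction were judged under a dissection microscope as an ordinal rating of living worms per well. Ratings went from 0 (0–10 worms) to 4 (overgrown, starved) and were averaged over two biological replicates.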

| Compound | survival and reproduction score |
| --- | --- |
| COc1ccc(-c2nnc(SCc3c(Cl)cccc3Cl)o2)cc1 | 4 (inactive) |
| Cc1ccccc1CSc1nnc(-c2ccccc2)o1 | 4 (inactive) |
| CCNC(=O)c1ccccc1-c1nc(-c2ccc(OC)cc2)no1 | 4 (inactive) |
| COc1ccc(-c2noc(-c3ccccc3C(=O)Nc3cccc(C)c3C)n2)cc1 | 4 (inactive) |
| CCc1cccc(CC)c1NC(=O)CSc1nnc(-c2ccccc2OC)o1 | 4 (inactive) |
| Cc1ccc(-c2noc(COc3ccc(Br)cc3)n2)cc1 | 4 (inactive) |
| Cc1cccc(-c2noc(COc3cc(C)ccc3C)n2)c1 | 2 (inactive) |
| Cc1ccc(-c2noc(COc3ccc(Cl)cc3)n2)cc1 | 4 (inactive) |
| COC(=O)c1ccc(NC(=O)CSc2nnc(-c3ccc(Cl)cc3Cl)o2)cc1 | 4 (inactive) |
| COc1cccc(-c2noc(COc3ccc(C)cc3)n2)c1 | 4 (inactive) |
| Brc1ccccc1-c1nc(-c2ccccn2)no1 | 2 (inactive) |
| O=C(CSc1nnc(-c2ccccc2)o1)Nc1ccc(F)cc1F | 4 (inactive) |
| Clc1ccc(CSc2nnc(-c3ccccc3)o2)cc1Cl | 4 (inactive) |
| CCCC(=O)Nc1ccccc1-c1nc(-c2ccccn2)no1 | 4 (inactive) |
| COc1nc(C)ccc1-c1noc(-c2ccc(F)cc2)n1 | 4 (inactive) |
| CCn1c(C)cc(C(=O)CSc2nnc(-c3ccccc3)o2)c1C | 4 (inactive) |
| COc1ccccc1-c1noc(-c2ccccc2F)n1 | 4 (inactive) |
| CCn1c(SCc2ccc(OC)cc2)nnc1-c1ccco1 | 4 (inactive) |
| COc1ccc(-c2nnc(SCC(=O)c3ccc4ccccc4c3)o2)cc1 | 4 (inactive) |
